Test results: the supplement of paper PMC10849652
About 8,800 targets were measured; listed, in parts, are those with a hit and a random draw of the rest. About 0.5% of all pairs of compound and target were hits.

Tests used:
Experiment in all cases: log2 fold change, soluble protein after heating vs DMSO (PISA); higher = thermal stabilisation; K562 lysate, 10 uM; active = over 0.2 and 3.5 SD of the protein, either way, in both replicates (recomputed)
vemurafenib = compound: CCCS(=O)(=O)Nc1ccc(F)c(C(=O)c2c[nH]c3ncc(-c4ccc(Cl)cc4)cc23)c1F [vemurafenib]
Summary of the method: (§1)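 Soluble protein was defined as the supernatant remaining after 21,000xg for 90 min, following pooling of heated aliquots and adjustment to 0.5% NP-40 at 4°C. Before that, crude K562 extract at 1 mg/mL protein in PBS pH 7.4 with 1 mM MgCl2 was treated with 10 μM compound for 30 min and heated for 3 min across 48°C-58°C. Quantification used TMTpro 16plex LC-MS/MS with channel sums equalised, and values are log-two fold changes in thermal stability relative to solvent controls from duplicates.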

[1] = compound: CCCS(=O)(=O)Nc1ccc(F)c(C(=O)c2c[nH]c3ncc(Cl)cc23)c1F
Summary of the method: as §1

barasertib = compound: CCN(CCCOc1ccc2c(Nc3cc(CC(=O)Nc4cccc(F)c4)[nH]n3)ncnc2c1)CCOP(=O)(O)O [barasertib]
Summary of the method: as §1

[2] = compound: CC[C@@H]1C(=O)N(C)c2cnc(Nc3ccc(C(=O)NC4CCN(C)CC4)cc3OC)nc2N1C1CCCC1
Summary of the method: as §1

volasertib = compound: CC[C@@H]1C(=O)N(C)c2cnc(Nc3ccc(C(=O)N[C@H]4CC[C@H](N5CCN(CC6CC6)CC5)CC4)cc3OC)nc2N1C(C)C [volasertib]
Summary of the method: as §1

[3] = compound: CCn1c(C(=O)N(C2CC2)C2CC2)cc2c3c(ncn3C)c(Nc3cc(C)n(C)n3)nc21
Summary of the method: as §1

[4] = compound: CCn1cc(-c2ccnc3[nH]c(-c4cccc(CN(C)C)c4)cc23)c(-c2ccc(NC(=O)N(C)C)cc2)n1
Summary of the method: as §1

[5] = compound: CN1CCC(CNc2ccc3ncc(-c4cccc(OC(F)(F)F)c4)n3n2)CC1
Summary of the method: as §1

saracatinib = compound: CN1CCN(CCOc2cc(OC3CCOCC3)c3c(Nc4c(Cl)ccc5c4OCO5)ncnc3c2)CC1 [saracatinib]
Summary of the method: as §1

sotrastaurin = compound: CN1CCN(c2nc(C3=C(c4c[nH]c5ccccc45)C(=O)NC3=O)c3ccccc3n2)CC1 [sotrastaurin]
Summary of the method: as §1

alvocidib = compound: CN1CC[C@H](c2c(O)cc(O)c3c(=O)cc(-c4ccccc4Cl)oc23)[C@H](O)C1 [alvocidib]
Summary of the method: as §1

Tubastatin A = compound: CN1CCc2c(c3ccccc3n2Cc2ccc(C(=O)NO)cc2)C1 [Tubastatin A]
Summary of the method: as §1

[6] = compound: CNC(=O)C1=CC=CC=C1NC2=NC(=NC=C2Cl)NC3=C(C=C(C=C3)N4CCOCC4)OC
Summary of the method: as §1

defactinib = compound: CNC(=O)c1ccc(Nc2ncc(C(F)(F)F)c(NCc3nccnc3N(C)S(C)(=O)=O)n2)cc1 [defactinib]
Summary of the method: as §1

[7] = compound: CNc1nc(-c2ccc3c(N)n[nH]c3c2)cc(N2C[C@@H](C(=O)NC3CCCCC3)CC[C@H]2C)n1
Summary of the method: as §1

encorafenib = compound: COC(=O)N[C@@H](C)CNc1nccc(-c2cn(C(C)C)nc2-c2cc(Cl)cc(NS(C)(=O)=O)c2F)n1 [encorafenib]
Summary of the method: as §1

[8] = compound: COC(=O)[C@H](CCSC)NC(=O)C1=C(C=C(C=C1)NC[C@H](CS)N)C2=CC=CC=C2
Summary of the method: as §1

alisertib = compound: COc1cc(Nc2ncc3c(n2)-c2ccc(Cl)cc2C(c2c(F)cccc2OC)=NC3)ccc1C(=O)O [alisertib]
Summary of the method: as §1

[9] = compound: COc1cc2nc(-c3cc(F)ccc3O)nc(N[C@@H]3CNC[C@H]3C(C)(C)O)c2cc1OC
Summary of the method: as §1

gefitinib = compound: COc1cc2ncnc(Nc3ccc(F)c(Cl)c3)c2cc1OCCCN1CCOCC1 [gefitinib]
Summary of the method: as §1

Measured: log2 fold change

CAPN15 (UniProt O75808)
UniProt O75808, sequence (O75808 whole entry, looked up): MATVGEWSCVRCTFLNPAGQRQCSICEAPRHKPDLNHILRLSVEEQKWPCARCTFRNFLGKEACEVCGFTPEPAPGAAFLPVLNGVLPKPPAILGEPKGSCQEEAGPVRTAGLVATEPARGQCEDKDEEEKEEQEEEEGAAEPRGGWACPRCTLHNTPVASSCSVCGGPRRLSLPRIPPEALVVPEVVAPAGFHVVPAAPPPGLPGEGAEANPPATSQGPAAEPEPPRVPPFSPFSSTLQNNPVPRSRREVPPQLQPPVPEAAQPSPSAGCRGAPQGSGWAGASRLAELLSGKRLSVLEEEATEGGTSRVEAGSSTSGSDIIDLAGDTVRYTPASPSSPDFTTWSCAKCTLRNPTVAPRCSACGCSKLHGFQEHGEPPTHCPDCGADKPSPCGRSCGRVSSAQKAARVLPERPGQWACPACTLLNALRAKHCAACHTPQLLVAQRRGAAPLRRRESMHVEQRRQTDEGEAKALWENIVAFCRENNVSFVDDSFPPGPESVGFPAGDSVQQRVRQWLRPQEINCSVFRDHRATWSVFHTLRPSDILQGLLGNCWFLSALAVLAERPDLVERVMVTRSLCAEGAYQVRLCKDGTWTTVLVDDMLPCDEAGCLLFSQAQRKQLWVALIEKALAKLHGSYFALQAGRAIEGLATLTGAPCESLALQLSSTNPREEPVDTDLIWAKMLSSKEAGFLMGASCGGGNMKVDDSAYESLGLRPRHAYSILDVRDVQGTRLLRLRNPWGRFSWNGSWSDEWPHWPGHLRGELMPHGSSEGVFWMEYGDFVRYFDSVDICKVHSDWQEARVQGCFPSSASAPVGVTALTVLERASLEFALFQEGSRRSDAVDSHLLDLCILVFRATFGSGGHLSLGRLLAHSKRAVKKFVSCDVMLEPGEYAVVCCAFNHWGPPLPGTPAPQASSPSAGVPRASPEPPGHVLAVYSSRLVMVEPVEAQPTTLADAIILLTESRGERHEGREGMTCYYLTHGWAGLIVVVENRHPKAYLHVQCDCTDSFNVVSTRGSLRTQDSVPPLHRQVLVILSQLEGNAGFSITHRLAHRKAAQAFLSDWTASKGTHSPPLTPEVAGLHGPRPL
inactive: vemurafenib 0.04 | [1] -0.046 | barasertib 0.077 | [2] -0.007 | volasertib 0.027 | [3] 0.013 | [4] 0.037 | [5] 0.016 | saracatinib 0.032 | sotrastaurin -0.091 | alvocidib -0.01 | Tubastatin A -0.043 | [6] 0.001 | defactinib -0.014 | [7] 0.19 | encorafenib -0.029 | [8] 0.03 | alisertib -0.03 | [9] 0.024 | gefitinib -0.024

C3orf33 (UniProt Q6P1S2)
UniProt Q6P1S2, sequence (Q6P1S2 whole entry, looked up): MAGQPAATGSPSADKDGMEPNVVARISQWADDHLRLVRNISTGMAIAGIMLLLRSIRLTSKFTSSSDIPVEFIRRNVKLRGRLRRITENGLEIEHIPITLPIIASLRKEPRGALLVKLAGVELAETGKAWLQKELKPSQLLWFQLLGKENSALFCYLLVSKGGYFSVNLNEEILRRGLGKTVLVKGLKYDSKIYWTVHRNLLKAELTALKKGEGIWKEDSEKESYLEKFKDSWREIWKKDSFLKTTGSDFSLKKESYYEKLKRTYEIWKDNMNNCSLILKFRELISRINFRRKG
active: [4] -0.823
inactive: vemurafenib 0.295 | [1] -0.043 | barasertib -0.04 | volasertib 0.063 | [3] -0.056 | [5] 0.216 | saracatinib 0.045 | sotrastaurin 0.047 | alvocidib -0.166 | Tubastatin A 0.124 | [6] -0.084 | defactinib 0.224 | [7] 0.115 | alisertib -0.13 | [9] -0.111 | gefitinib 0.006

CD80 (UniProt P33681)
inactive: vemurafenib 0.115 | [1] -0.113 | [2] 0.063 | volasertib -0.001 | [3] -0.011 | [4] 0.239 | [5] -0.177 | saracatinib -0.069 | sotrastaurin 0.032 | alvocidib 0.071 | Tubastatin A 0 | [6] 0.014 | defactinib -0.085 | [7] 0.11 | encorafenib 0.016 | [8] -0.082 | alisertib -0.345 | [9] -0.011 | gefitinib -0.001

CDK8 (UniProt P49336)
UniProt P49336, sequence (P49336 whole entry, looked up): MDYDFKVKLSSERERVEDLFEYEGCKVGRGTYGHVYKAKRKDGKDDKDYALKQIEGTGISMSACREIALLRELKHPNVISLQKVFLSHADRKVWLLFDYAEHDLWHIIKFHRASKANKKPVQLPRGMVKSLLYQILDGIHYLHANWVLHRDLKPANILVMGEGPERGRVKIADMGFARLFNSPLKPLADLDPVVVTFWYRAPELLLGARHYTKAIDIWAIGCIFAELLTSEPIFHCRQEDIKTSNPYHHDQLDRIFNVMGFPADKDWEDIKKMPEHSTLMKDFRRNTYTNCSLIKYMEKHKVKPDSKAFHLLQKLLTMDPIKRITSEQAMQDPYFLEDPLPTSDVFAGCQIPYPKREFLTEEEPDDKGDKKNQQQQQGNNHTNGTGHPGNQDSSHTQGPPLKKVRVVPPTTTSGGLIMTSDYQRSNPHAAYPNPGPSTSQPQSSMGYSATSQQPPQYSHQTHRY
inactive: vemurafenib 0.065 | [1] 0.138 | barasertib 0.002 | volasertib -0.083 | [3] -0.011 | [4] -0.134 | [5] 0.045 | saracatinib 0.109 | sotrastaurin -0.001 | Tubastatin A -0.059 | [6] -0.065 | defactinib -0.101 | [7] 0.083 | alisertib -0.052 | [9] -0.047 | gefitinib 0.07
active: alvocidib 0.384

BRD3 (UniProt Q15059)
active: [2] 0.451
inactive: vemurafenib -0.046 | [1] 0.038 | barasertib -0.087 | volasertib 0.263 | [4] -0.143 | [5] 0.188 | saracatinib 0.008 | sotrastaurin -0.082 | alvocidib -0.059 | [6] 0.105 | defactinib 0.017 | [7] 0.09 | encorafenib -0.016 | [8] 0.018 | alisertib -0.003 | [9] -0.015 | gefitinib -0.15

CCDC85B (UniProt Q15834)
inactive: vemurafenib -0.317 | [1] 0.04 | barasertib -0.047 | [2] 0.086 | volasertib 0.345 | [3] 0.007 | [4] 0.126 | [5] -0.01 | saracatinib 0.163 | sotrastaurin -0.035 | alvocidib 0.016 | Tubastatin A 0.016 | [6] 0.217 | defactinib 0.183 | [7] -0.08 | encorafenib 0.255 | [8] -0.481
active: [9] -0.508

CAMK2B (UniProt Q13554)
UniProt Q13554, sequence (Q13554 whole entry, looked up): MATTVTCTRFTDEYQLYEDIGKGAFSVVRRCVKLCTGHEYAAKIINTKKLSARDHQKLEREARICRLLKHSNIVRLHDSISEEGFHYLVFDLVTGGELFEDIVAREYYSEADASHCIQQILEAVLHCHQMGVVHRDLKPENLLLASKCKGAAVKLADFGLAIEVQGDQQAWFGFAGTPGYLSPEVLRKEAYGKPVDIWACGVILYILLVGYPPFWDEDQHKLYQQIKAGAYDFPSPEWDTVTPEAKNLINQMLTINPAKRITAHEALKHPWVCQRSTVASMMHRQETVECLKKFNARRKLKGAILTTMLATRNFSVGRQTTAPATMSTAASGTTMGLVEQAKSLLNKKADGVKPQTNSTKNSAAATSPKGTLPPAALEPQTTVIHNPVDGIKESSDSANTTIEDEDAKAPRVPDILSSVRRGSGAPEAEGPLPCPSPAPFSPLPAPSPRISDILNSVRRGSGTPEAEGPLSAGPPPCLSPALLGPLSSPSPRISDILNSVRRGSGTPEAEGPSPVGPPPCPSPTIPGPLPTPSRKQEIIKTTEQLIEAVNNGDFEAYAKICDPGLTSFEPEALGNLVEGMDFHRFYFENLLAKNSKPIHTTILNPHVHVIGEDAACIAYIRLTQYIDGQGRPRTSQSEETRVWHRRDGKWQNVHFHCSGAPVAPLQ
inactive: vemurafenib 0.011 | [1] -0.058 | barasertib 0.014 | volasertib -0.145 | [3] 0.022 | [4] -0.021 | [5] 0.049 | saracatinib -0.077 | alvocidib 0.318 | Tubastatin A -0.035 | defactinib 0.009 | [7] -0.069 | encorafenib -0.045 | [8] 0.067 | alisertib 0.001 | [9] -0.005 | gefitinib 0.026

ATP9B (UniProt O43861)
inactive: vemurafenib -0.046 | [1] 0.02 | barasertib -0.024 | [2] -0.081 | volasertib -0.051 | [3] -0.015 | [4] -0.07 | [5] 0.189 | saracatinib 0.046 | sotrastaurin -0.071 | alvocidib -0.076 | Tubastatin A 0.048 | [6] 0.044 | defactinib -0.117 | [7] -0.018 | encorafenib 0.068 | [8] 0.012 | alisertib -0.081 | [9] 0.16 | gefitinib -0.015

AUH (UniProt Q13825)
UniProt Q13825, sequence (Q13825 whole entry, looked up): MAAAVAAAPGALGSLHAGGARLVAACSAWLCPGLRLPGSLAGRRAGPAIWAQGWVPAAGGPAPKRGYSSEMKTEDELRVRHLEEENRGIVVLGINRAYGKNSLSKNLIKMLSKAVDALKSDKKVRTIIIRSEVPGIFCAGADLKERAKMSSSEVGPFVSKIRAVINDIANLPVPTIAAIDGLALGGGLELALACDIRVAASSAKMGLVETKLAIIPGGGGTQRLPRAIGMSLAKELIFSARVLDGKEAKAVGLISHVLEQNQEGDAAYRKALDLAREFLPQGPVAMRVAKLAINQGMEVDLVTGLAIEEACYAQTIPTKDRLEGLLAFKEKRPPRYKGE
inactive: vemurafenib 0.083 | [1] -0.009 | barasertib 0.004 | [2] 0.042 | volasertib -0.093 | [3] 0 | [4] 0.1 | [5] 0 | saracatinib -0.101 | sotrastaurin 0.047 | alvocidib 0.221 | Tubastatin A 0.147 | [6] 0.057 | defactinib -0.169 | [7] 0.049 | encorafenib 0.015 | [8] 0.023 | [9] -0.052

AVEN (UniProt Q9NQS1)
UniProt Q9NQS1, sequence (Q9NQS1 whole entry, looked up): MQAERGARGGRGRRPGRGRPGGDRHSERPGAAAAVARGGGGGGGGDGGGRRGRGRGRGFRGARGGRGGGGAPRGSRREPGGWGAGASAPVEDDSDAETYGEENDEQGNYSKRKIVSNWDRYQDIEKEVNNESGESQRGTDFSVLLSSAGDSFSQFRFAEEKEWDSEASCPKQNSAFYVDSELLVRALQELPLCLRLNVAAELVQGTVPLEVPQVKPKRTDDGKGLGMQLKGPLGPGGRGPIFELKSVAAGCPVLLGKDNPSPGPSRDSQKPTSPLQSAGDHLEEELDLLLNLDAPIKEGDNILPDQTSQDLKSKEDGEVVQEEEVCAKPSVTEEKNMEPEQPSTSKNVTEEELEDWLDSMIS
active: [4] -0.651
inactive: vemurafenib 0.177 | barasertib -0.091 | [2] 0.117 | [3] -0.025 | [5] 0.167 | saracatinib 0 | sotrastaurin -0.007 | alvocidib -0.047 | Tubastatin A -0.154 | [6] 0.049 | defactinib -0.097 | [7] 0.082 | encorafenib 0.017 | [8] 0.016 | alisertib 0.061 | gefitinib -0.09

C16orf70 (UniProt Q9BSU1)
UniProt Q9BSU1, sequence (Q9BSU1 whole entry, looked up): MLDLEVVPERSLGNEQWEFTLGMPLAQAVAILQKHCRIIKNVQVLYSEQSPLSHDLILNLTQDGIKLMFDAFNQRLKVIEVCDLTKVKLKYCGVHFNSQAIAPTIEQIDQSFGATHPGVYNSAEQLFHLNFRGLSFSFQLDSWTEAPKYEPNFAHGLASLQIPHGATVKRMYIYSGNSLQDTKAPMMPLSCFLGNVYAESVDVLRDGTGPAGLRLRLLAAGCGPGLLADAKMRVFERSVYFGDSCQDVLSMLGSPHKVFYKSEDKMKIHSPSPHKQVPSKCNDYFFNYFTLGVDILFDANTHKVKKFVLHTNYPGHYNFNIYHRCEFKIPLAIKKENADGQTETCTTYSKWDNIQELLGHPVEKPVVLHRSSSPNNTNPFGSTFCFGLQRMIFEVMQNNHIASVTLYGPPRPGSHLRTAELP
inactive: vemurafenib 0.053 | [1] 0.086 | barasertib -0.016 | [2] 0 | volasertib -0.038 | [3] 0.018 | saracatinib -0.037 | sotrastaurin 0.031 | Tubastatin A 0.075 | [6] 0.082 | defactinib 0.216 | [7] -0.005 | encorafenib 0.04 | [8] -0.135 | [9] 0.076

CEP41 (UniProt Q9BYV8)
UniProt Q9BYV8, sequence (Q9BYV8 whole entry, looked up): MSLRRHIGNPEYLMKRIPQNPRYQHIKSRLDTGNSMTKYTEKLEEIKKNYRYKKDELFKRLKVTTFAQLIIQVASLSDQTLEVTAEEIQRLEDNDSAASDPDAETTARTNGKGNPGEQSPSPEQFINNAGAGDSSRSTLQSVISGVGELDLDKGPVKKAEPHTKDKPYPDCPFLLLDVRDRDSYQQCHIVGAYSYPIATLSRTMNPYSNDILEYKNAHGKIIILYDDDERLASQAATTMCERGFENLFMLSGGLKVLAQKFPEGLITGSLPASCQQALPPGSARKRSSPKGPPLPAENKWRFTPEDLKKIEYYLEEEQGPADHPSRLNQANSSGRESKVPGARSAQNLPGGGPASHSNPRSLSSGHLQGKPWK
inactive: vemurafenib -0.022 | [1] 0.108 | barasertib 0.03 | [2] 0.018 | volasertib -0.023 | [4] 0.02 | [5] -0.009 | saracatinib -0.032 | sotrastaurin 0.03 | alvocidib 0.042 | [6] 0.083 | defactinib 0.015 | [7] 0.073 | encorafenib 0.001 | [8] -0.139 | alisertib 0.029 | [9] -0.059 | gefitinib 0.011

CDAN1 (UniProt Q8IWY9)
inactive: vemurafenib -0.047 | [1] 0.004 | barasertib 0.014 | [2] -0.093 | volasertib -0.034 | [3] 0.031 | [4] -0.03 | [5] -0.012 | saracatinib 0.002 | sotrastaurin -0.005 | alvocidib -0.034 | Tubastatin A -0.051 | [6] 0.049 | defactinib 0.039 | [7] 0.017 | encorafenib -0.018 | [8] 0.093 | alisertib 0.02 | [9] -0.022 | gefitinib -0.012

CDKN1B (UniProt P46527)
UniProt P46527, sequence (P46527 whole entry, looked up): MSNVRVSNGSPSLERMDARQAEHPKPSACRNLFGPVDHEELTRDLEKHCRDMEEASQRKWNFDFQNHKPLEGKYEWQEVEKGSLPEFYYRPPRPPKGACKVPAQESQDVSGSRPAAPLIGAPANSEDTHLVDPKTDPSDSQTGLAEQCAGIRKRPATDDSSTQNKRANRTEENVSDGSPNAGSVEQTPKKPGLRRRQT
inactive: vemurafenib -0.12 | [1] 0.004 | barasertib -0.032 | [2] 0.063 | volasertib -0.039 | [3] 0.099 | [4] 0.118 | [5] -0.119 | saracatinib -0.012 | sotrastaurin 0.015 | alvocidib 0.057 | Tubastatin A 0.048 | [6] 0.035 | defactinib 0.067 | [7] -0.045 | encorafenib 0.03 | [8] -0.043 | [9] 0.023

CACUL1 (UniProt Q86Y37)
inactive: vemurafenib 0.04 | [1] 0.053 | [2] -0.04 | volasertib 0.106 | [3] -0.072 | [4] 0.012 | [5] -0.111 | saracatinib -0.026 | sotrastaurin 0.103 | alvocidib 0.022 | Tubastatin A -0.029 | [6] -0.027 | defactinib 0.027 | [7] -0.04 | encorafenib -0.02 | [8] -0.042 | [9] 0.212

CHCHD7 isoform 4 (UniProt Q9BUK0)
inactive: vemurafenib 0.026 | [1] 0.06 | barasertib -0.026 | [2] 0.073 | volasertib -0.064 | [3] 0.021 | [5] 0.155 | saracatinib -0.021 | sotrastaurin 0.077 | alvocidib -0.097 | Tubastatin A 0.082 | defactinib -0.009 | [7] -0.141 | encorafenib 0.005 | [8] -0.003 | alisertib 0.177 | [9] 0.027 | gefitinib 0.118
active: [4] -0.71

ATF7IP2 (UniProt Q5U623)
UniProt Q5U623, sequence (Q5U623 whole entry, looked up): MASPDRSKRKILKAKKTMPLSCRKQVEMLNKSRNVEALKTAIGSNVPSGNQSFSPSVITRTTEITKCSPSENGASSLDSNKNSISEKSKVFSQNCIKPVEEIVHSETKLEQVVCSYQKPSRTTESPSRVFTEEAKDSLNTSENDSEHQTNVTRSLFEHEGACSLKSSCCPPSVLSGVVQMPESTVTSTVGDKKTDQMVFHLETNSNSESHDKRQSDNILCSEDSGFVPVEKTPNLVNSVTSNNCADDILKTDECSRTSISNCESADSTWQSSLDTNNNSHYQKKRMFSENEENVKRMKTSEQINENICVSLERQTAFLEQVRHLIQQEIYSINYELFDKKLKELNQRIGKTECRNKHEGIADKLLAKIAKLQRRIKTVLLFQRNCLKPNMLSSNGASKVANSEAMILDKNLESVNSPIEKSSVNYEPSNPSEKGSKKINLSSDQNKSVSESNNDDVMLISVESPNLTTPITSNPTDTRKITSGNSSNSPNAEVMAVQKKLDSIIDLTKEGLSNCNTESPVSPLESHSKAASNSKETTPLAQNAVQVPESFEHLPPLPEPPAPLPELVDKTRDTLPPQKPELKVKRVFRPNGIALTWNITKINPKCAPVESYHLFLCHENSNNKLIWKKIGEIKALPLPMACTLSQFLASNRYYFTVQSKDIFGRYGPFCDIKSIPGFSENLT
inactive: vemurafenib 0.062 | [1] -0.041 | barasertib 0.009 | volasertib 0.083 | [3] -0.064 | [4] -0.145 | [5] 0.197 | sotrastaurin 0.031 | alvocidib -0.197 | Tubastatin A 0.071 | [6] -0.065 | defactinib -0.072 | alisertib 0.003 | [9] 0.064 | gefitinib 0.044

CEBPZOS (UniProt A8MTT3)
UniProt A8MTT3, sequence (A8MTT3 whole entry, looked up): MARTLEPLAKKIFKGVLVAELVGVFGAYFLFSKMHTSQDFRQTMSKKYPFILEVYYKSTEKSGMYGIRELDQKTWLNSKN
inactive: vemurafenib 0.031 | [1] -0.026 | [2] -0.048 | volasertib -0.007 | [3] 0.024 | [4] -0.176 | [5] 0.041 | saracatinib 0.03 | sotrastaurin -0.005 | alvocidib -0.063 | Tubastatin A -0.124 | [6] 0.015 | defactinib 0.075 | [7] -0.055 | encorafenib 0.064 | [8] 0.046 | alisertib -0.064 | [9] -0.099 | gefitinib 0.006
